Laboratory results: PubChem BioAssay AID602244 (Sanford-Burnham Center for Chemical Genomics, 2012)
Screen size: about 360,000 compounds; about 1,300 (0.36%) were called active. Cut-off read from the data, not from the text of the source: active = inhibition above about 34% (passing the limit was not always enough); inactive = the rest. The sample as a whole holds a higher share of actives than the screen did.

molecular target: C-X-C chemokine receptor type 6 (Homo sapiens) (UniProt O00574); assay: blockade of CXCL16-induced CXCR6 beta-arrestin recruitment – cell-based, luminescence, CHO-K1 PathHunter, 1536-well, primary screen (AID 602244); details: at 20 µM, stronger effect = higher value;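 note: antagonist mode with CXCL16 agonist at 10 nM final; 0% = 10 nM CXCL16 with DMSO and 100% = unstimulated wells without agonist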
Sequence (O00574 whole entry, looked up): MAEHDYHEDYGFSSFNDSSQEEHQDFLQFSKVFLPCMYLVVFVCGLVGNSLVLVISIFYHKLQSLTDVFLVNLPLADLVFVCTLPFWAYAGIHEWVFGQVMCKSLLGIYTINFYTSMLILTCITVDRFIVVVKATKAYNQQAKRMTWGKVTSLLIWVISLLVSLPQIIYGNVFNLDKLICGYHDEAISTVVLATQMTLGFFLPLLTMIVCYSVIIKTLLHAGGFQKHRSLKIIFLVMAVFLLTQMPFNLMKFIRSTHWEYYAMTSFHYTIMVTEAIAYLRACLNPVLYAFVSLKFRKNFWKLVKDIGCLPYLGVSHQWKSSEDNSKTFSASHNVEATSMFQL

| Compound | inhibition |
| --- | --- |
| Cc1cccc(N2C(=O)NC(=O)/C(=C\c3cnn(-c4ccccc4)c3)C2=O)c1 | 51.1% (active) |
| Oc1cc2c(cc1CN1CCN(c3ccccc3)CC1)OCO2 | 5.6% (inactive) |
| Cn1c(O)c(C=NCCCC(=O)O)c(=O)n(C)c1=O | -3.2% (inactive) |
| O=C1NC(=O)C(CCOc2ccccc2)(CCc2ccccc2)C(=O)N1 | -10% (inactive) |
| Cc1cc(C)cc(NC(=S)NC2CC3CCCC(C2)N3Cc2cccs2)c1 (stereo not given) | 3.2% (inactive) |
| Cc1ccc(-c2nn(CCC#N)cc2C(=O)O)cc1C | 9.5% (inactive) |
| O=C(N/N=C/c1c(O)n(Cc2ccccc2)c(=O)[nH]c1=O)c1ccccc1 | 7.9% (inactive) |
| CC(=O)OC1C2(CC3N4C(=O)C5(CO)SSC4(CC31O)C(=O)N5C)OC(C)C(C)(C)C2=O (stereo not given) | 99.4% (active) |
| C/C=C/CC1(CC)C(=O)NC(=S)NC1=O | -5.1% (inactive) |
| C=CCN1C(=O)C2(C(C(=O)OCC)=C(N)Oc3c2c(=O)oc2ccccc32)c2ccccc21 (stereo not given) | -2.4% (inactive) |
| CCOC(=O)C1=C(C)OC(N)=C(C(=O)OC)C12C(=O)Nc1ccc(Br)cc12 (stereo not given) | 9.8% (inactive) |
| CCCCC(=O)N/N=C/c1c(O)n(CC)c(=S)n(CC)c1=O | 58.7% (active) |
| CCCC[N+]1(C)C2CC(OC(=O)C(CO)c3ccccc3)CC1C1OC12 (stereo not given) | 0.8% (inactive) |
| COc1ccc(S(=O)(=O)NCc2ccc(C(=O)N3CCC4(CC3)OCCO4)cc2)cc1 | 3.3% (inactive) |
| CNC(=O)O/N=C(\N)Cc1csc2ccc(Cl)cc12 | 0% (inactive) |
